# From PubChem BioAssay (EPA / NIEHS)
# Values joined by “and” are separate entries in the source; they are usually repeats but may differ in a detail not shown here. Equal values may be shown once. Results filed as inconclusive are left out. The source holds several records for some structures; these can differ, active in one and inactive in another. Active and inactive are the calls of the source. How the source made its calls, unless noted: active means hit-call score of the fitted dose curve at least 0.9, where 1 is the maximum; inconclusive means response in the unintended direction; inactive means score below 0.9.
# Legend:
# [1] = molecular target: Glucocorticoid receptor (Homo sapiens) (UniProt P04150); experiment: NVS_NR_hGR: NovaScreen (NVS) Nuclear Receptor Binding Assay for human Glucocorticoid Receptor (GR) (AID 2283363);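 on AC50: activity is loss of specific radioligand binding signal relative to DMSO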
# Glucocorticoid receptor (Homo sapiens), sequence (P04150 whole entry, looked up): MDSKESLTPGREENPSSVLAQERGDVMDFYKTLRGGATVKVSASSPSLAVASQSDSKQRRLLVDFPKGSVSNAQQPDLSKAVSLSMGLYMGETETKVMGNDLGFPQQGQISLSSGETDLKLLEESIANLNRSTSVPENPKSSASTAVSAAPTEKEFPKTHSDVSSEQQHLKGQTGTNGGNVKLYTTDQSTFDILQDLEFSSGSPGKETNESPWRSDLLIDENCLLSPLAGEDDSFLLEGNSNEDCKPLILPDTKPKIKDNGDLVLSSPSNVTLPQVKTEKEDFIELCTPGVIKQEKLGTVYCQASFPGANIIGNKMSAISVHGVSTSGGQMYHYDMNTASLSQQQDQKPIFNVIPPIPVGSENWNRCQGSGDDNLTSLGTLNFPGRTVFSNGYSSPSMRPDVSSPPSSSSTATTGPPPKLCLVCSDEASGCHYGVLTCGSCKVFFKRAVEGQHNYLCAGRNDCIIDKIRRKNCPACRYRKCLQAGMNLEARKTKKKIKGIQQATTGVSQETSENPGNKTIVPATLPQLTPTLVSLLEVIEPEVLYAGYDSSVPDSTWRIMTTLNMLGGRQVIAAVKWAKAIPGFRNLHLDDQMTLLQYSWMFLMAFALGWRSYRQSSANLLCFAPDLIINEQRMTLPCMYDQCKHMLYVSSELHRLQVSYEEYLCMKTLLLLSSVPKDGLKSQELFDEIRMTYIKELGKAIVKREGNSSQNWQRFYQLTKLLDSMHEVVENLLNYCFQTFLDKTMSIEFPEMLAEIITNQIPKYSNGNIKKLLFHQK
# Outline: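 Cell-free radioligand binding with extracted receptor protein, read by filter-based scintillation counting 16 hours after dosing. Loss of specific signal versus DMSO baseline was scored. Primary screen ran in duplicate at 25 uM; actives were followed up in concentration series.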
# [2] = molecular target: Estrogen receptor beta (Homo sapiens) (UniProt Q92731); experiment: OT_ER_ERbERb_1440: Odyssey Thera (OT) 24-hour HEK293T Protein-Complementation Assay for Estrogen Receptor-beta/-beta Homodimer (AID 2283380);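 further: fluorescence gain from ER beta LBD homodimer complementation read by laser scanning cytometry; scored as signal increase over DMSO baseline for both agonists and antagonists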
# Outline: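 HEK293T cells stably expressing human ER-beta LBD (aa 310-547) PCA homodimer pair, dosed 24 h; formaldehyde-fixed, Draq5-stained. Readout: increase in nuclear (agonist) or nuclear plus cytoplasmic (antagonist) fluorescence intensity versus DMSO, gain-of-signal fitting.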
# [3] = molecular target: Estrogen receptor (Homo sapiens) (UniProt P03372); experiment: OT_ERa_GFPERaERE_0480: Odyssey Thera (OT) 8-hour HeLa Transcription Induction Assay for Estrogen Receptor (AID 2283381; active means hit-call score of the fitted dose curve at least 0.9, where 1 is the maximum; inactive means score below 0.9)
# Estrogen receptor (Homo sapiens), sequence (P03372 whole entry, looked up): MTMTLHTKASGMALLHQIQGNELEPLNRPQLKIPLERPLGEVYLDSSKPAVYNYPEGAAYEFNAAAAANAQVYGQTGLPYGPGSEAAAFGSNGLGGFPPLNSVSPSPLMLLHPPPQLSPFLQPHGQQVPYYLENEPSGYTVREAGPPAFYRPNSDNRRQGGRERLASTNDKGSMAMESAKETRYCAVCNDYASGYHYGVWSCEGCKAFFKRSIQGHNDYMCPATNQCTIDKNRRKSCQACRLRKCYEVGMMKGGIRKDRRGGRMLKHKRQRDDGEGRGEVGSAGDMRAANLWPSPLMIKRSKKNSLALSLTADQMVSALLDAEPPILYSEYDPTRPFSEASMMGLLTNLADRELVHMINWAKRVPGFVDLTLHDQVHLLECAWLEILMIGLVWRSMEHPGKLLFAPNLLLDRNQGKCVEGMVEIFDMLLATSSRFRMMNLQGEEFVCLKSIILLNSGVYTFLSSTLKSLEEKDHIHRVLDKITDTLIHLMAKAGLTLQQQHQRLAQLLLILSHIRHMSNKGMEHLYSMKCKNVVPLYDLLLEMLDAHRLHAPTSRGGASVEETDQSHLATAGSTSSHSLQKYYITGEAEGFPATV
# Outline: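 HeLa cells expressing GFP reporter under estrogen response element, imaged 8 h after dosing. GFP induction quantified by high-content fluorescence microscopy image analysis; gain of signal fitted versus DMSO.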
# [4] = molecular target: Bile acid receptor (Homo sapiens) (UniProt Q96RI1); experiment: OT_FXR_FXRSRC1_0480: Odyssey Thera (OT) 8-hour HEK293T Protein-Complementation Assay for Farnesoid X receptor/SRC-1 Co-activator (AID 2283383)
# Outline: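 HEK293T protein-fragment complementation assay: FXR and SRC-1 coactivator are fused to reporter fragments, and their interaction restores a fluorescent reporter. Readout was taken 8 h after dosing, with gain of signal fit relative to DMSO.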
# [5] = molecular target: Bile acid receptor (Homo sapiens) (UniProt Q96RI1); experiment: OT_FXR_FXRSRC1_1440: Odyssey Thera (OT) 24-hour HEK293T Protein-Complementation Assay for Farnesoid X receptor/SRC-1 Co-activator (AID 2283384)
# Outline: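 HEK293T cells, 24 h after chemical dosing. FXR–SRC-1 coactivator interaction read as fluorescence from protein-fragment complementation of a split reporter. Gain of signal fitted against DMSO baseline.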
# [6] = molecular target: Retinoic acid receptor RXR-alpha (Homo sapiens) (UniProt P19793); experiment: OT_NURR1_NURR1RXRa_0480: Odyssey Thera (OT) 8-hour HEK293T Protein Complementation Assay for Nurr1/retinoid X receptor (RXR) (AID 2283385)
# Retinoic acid receptor RXR-alpha (Homo sapiens), sequence (P19793 whole entry, looked up, the tested form may be a part): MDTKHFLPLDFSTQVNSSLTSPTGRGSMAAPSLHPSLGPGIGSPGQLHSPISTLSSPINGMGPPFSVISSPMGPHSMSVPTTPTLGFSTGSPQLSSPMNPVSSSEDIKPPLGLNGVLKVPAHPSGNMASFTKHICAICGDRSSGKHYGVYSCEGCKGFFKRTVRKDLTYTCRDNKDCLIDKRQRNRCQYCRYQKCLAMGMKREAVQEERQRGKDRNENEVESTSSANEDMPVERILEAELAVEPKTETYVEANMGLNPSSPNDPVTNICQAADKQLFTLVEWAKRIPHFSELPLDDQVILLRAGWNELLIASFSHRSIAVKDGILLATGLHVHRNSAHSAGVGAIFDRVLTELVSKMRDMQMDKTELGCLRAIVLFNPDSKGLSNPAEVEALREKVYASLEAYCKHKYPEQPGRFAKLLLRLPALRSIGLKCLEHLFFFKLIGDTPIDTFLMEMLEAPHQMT
# Outline: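 HEK293T cells expressing Nurr1 and RXRα fused to reporter fragments (protein-fragment complementation); fluorescence measured 8 h after dosing. Gain of signal fitted relative to DMSO.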
# [7] = molecular target: Retinoic acid receptor RXR-alpha (Homo sapiens) (UniProt P19793); experiment: OT_NURR1_NURR1RXRa_1440: Odyssey Thera (OT) 24-hour HEK293T Protein Complementation Assay for Nurr1/retinoid X receptor (RXR) (AID 2283386)
# Outline: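 HEK293T protein-fragment complementation of Nurr1 and RXRα fused to reporter fragments; compounds 24 h. Fluorescence gain from reconstituted reporter fitted versus DMSO.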
# [8] = molecular target: Peroxisome proliferator-activated receptor gamma (Homo sapiens) (UniProt P37231); experiment: OT_PPARg_PPARgSRC1_0480: Odyssey Thera (OT) 8-hour Protein-Complementation Assay for Peroxisome Proliferator-activated Receptor Gamma / SRC-1 Co-activator (AID 2283387);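 further: nuclear to cytoplasmic split Venus YFP fluorescence ratio reporting PPARg SRC-1 interaction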
# Peroxisome proliferator-activated receptor gamma (Homo sapiens), sequence (P37231 whole entry, looked up, the tested form may be a part): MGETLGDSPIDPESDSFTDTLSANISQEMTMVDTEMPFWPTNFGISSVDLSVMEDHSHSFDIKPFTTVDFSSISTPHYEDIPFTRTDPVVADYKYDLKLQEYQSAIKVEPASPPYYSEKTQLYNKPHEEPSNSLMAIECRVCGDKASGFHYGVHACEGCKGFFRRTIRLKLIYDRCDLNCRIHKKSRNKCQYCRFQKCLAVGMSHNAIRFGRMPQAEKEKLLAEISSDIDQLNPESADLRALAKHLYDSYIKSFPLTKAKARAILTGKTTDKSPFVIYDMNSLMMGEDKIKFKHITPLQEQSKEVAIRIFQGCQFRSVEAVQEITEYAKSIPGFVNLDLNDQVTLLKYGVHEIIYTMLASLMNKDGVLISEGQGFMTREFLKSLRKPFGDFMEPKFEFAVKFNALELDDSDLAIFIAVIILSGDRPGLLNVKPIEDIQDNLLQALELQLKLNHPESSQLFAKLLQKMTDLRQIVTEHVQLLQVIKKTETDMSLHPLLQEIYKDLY
# Outline: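 Read-out: 488 nm N/C fluorescence ratio from complemented Venus YFP fragments, ≥350 cells per image, gain-of-signal fitted against DMSO baseline. Fusions of PPARg/SRC-1 with IFP1/IFP2 expressed transiently in HEK293T; compounds applied 8 h.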
# [9] = molecular target: guinea pig Sigma Receptor, Non-selective Binding, SIGMAR1 (gene 100135589) (UniProt Q60492); experiment: NVS_OR_gSIGMA_NonSelective: NovaScreen (NVS) Nuclear Receptor Binding Assay for guinea pig Sigma Receptor, Non-selective Binding (AID 2283367)
# guinea pig Sigma Receptor, Non-selective Binding, SIGMAR1 (gene 100135589), sequence (Q60492 whole entry, looked up): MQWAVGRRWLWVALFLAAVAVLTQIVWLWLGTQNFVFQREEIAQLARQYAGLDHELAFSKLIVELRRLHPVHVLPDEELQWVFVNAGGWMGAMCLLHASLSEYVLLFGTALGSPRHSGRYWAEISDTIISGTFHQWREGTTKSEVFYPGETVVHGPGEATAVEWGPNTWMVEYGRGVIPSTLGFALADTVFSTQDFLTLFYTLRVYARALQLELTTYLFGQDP
# Outline: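 Guinea pig brain membranes, cell-free radioligand binding; read 1 h after dosing by filter-based scintillation counting. Loss of signal vs DMSO baseline taken as displacement. Primary screen single concentration 25 uM in duplicate; actives retested in concentration series.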
# [10] = molecular target: Peroxisome proliferator-activated receptor gamma (Homo sapiens) (UniProt P37231); experiment: NVS_NR_hPPARg: NovaScreen (NVS) Nuclear Receptor Binding Assay for human Peroxisome Proliferator-activated Receptor gamma (PPARg) (AID 2283370)
# Outline: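 Chemicals were tested first in duplicate at 25 uM, then in concentration series if active. Binding to cell-free PPARg protein was measured by fluorescence polarization after 2 h, with loss of signal scored against DMSO.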
# [11] = molecular target: Estrogen receptor (Homo sapiens) (UniProt P03372); experiment: OT_ERa_GFPERaERE_0120: Odyssey Thera (OT) 2-hour HeLa Transcription Induction Assay for Estrogen Receptor (AID 2283382)
# Outline: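 HeLa cells were dosed for 2 h, then GFP reporter induction was quantified by fluorescence microscopy with high-content image analysis. Gain of signal fitted against DMSO baseline.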
# [12] = molecular target: Nuclear receptor subfamily 1 group I member 2 (Homo sapiens) (UniProt O75469); experiment: NVS_NR_hPXR: NovaScreen (NVS) Nuclear Receptor Binding Assay for human Pregnane X Receptor (PXR) (AID 2283365);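 further: a drop in FRET signal versus DMSO baseline means the compound binds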
# Nuclear receptor subfamily 1 group I member 2 (Homo sapiens), sequence (O75469 whole entry, looked up): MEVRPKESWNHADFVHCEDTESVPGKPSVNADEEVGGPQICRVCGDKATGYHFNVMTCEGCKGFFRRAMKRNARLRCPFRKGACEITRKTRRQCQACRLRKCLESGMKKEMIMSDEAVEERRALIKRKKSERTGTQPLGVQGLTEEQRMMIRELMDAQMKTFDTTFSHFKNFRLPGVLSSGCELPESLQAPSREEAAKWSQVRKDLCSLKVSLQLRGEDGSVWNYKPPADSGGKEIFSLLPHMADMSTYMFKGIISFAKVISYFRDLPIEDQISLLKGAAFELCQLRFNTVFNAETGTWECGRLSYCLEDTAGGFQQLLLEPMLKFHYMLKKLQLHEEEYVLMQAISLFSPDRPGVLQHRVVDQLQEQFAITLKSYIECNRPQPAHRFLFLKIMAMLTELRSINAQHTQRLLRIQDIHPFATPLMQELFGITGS
# Outline: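 Human PXR protein, cell-free; compound added, incubated 2 h, TR-FRET read. Signal decrease vs DMSO = binding. Screened 25 uM duplicate, actives re-run as dilution series.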
# [13] = molecular target: rat Androgen Receptor (AR), Ar (gene 24208) (UniProt P15207); experiment: NVS_NR_rAR: NovaScreen (NVS) Nuclear Receptor Binding Assay for rat Androgen Receptor (AR) (AID 2283366)
# rat Androgen Receptor (AR), Ar (gene 24208), sequence (P15207 whole entry, looked up): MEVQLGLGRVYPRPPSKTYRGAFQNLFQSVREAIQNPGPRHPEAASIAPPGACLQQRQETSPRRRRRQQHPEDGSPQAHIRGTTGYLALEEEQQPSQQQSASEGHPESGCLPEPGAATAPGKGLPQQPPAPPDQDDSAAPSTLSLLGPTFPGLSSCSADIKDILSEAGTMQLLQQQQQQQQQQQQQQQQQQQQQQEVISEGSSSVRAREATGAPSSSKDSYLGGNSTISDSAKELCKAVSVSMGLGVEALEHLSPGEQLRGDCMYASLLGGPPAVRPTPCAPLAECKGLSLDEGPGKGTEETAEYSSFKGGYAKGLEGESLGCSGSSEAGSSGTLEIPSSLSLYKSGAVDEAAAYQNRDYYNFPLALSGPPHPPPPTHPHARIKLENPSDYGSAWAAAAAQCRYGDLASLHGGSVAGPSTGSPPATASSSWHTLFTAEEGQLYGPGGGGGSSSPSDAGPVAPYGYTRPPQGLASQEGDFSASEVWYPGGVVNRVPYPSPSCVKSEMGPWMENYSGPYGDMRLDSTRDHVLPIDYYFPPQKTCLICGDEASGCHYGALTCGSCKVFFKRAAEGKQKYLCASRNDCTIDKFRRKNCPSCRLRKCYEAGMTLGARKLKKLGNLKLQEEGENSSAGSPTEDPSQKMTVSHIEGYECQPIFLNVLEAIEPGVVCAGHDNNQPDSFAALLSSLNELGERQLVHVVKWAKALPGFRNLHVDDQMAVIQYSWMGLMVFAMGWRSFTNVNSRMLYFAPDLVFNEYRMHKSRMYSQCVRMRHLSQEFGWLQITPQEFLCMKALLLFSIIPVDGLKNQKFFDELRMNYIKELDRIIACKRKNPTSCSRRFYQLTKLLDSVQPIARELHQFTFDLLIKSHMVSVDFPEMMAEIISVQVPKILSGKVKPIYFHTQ
# Outline: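 Cell-free radioligand binding on extracts of prostate from testosterone-pretreated rats, read by filter-based scintillation counting 18 h after dosing. Loss of bound signal fitted positively versus DMSO; primary screen in duplicate at 25 uM, actives followed up in concentration series.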
# [14] = molecular target: Agonist Androgen Response Element (ARE), AR (gene 367) (UniProt P10275); experiment: OT_AR_ARELUC_AG_1440: Odyssey Thera (OT) 24-hour CHO-K1 Luciferase Assay for Agonist Androgen Response Element (ARE) (AID 2283379)
# Agonist Androgen Response Element (ARE), AR (gene 367), sequence (P10275 whole entry, looked up): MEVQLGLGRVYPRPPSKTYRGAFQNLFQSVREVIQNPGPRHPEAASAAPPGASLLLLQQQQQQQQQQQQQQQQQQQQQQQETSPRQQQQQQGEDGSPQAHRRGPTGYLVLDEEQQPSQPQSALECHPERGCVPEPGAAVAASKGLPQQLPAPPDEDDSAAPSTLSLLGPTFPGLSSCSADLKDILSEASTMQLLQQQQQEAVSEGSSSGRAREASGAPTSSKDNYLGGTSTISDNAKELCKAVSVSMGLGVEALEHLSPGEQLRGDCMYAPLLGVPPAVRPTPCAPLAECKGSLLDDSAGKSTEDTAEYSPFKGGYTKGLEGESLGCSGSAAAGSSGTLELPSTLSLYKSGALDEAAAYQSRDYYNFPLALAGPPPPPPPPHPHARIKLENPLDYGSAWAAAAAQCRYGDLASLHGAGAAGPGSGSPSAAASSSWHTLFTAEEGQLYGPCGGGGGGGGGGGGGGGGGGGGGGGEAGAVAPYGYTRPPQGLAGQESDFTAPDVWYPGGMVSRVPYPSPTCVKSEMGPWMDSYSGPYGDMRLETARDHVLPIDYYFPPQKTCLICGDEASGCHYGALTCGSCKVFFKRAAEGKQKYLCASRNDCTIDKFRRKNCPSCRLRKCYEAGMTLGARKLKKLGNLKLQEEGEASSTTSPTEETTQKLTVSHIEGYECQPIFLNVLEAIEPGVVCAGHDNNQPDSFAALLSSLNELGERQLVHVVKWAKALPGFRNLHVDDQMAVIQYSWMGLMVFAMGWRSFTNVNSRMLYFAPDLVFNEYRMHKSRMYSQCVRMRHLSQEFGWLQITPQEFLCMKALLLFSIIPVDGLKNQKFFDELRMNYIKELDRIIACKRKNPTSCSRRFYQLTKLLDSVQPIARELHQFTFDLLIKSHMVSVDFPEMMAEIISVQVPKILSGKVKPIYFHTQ
# Outline: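 Seed CHO-K1 cells; dose compounds for 24 h; add D-luciferin plus ATP in PBS; read luminescence. Signal increase relative to vehicle defines agonist activity, with at least 3 replicate wells per sample.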
# [15] = system: guinea pig Dopamine Transporter (DAT), gene 100714898; experiment: NVS_TR_gDAT: NovaScreen (NVS) Transporter Assay for guinea pig Dopamine Transporter (DAT) (AID 2283369);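 further: active compounds lower bound radioligand signal relative to DMSO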
# Outline: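 Scintillation counts of filter-retained radioligand report binding to guinea pig striatal membranes after 2 h. Activity scored as signal loss relative to DMSO, first at 25 uM in duplicate, then in concentration series to 50 uM.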
# [16] = system: rat Norepinephrine Transporter (NET), gene 83511; experiment: NVS_TR_rNET: NovaScreen (NVS) Transporter Assay for rat Norepinephrine Transporter (NET) (AID 2283373)
# Outline: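 Rat forebrain membranes; radioligand binding measured by filter-based scintillation counting 1 hour after dosing. Loss of specific binding versus DMSO baseline scored; primary screen in duplicate at 25 uM, actives followed up in concentration series.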
# [17] = molecular target: human Norepinephrine Transporter (NET), SLC6A2 (gene 6530) (UniProt P23975); experiment: NVS_TR_hNET: NovaScreen (NVS) Transporter Assay for human Norepinephrine Transporter (NET) (AID 2283377);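 further: cell-free membrane protein extracted from CHO cells expressing human NET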
# Outline: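 Radioligand binding to human NET in cell-free CHO-derived protein preparations, read by filter-based scintillation counting 1 hour after dosing. Loss of signal versus DMSO baseline indicated displacement; primary screening in duplicate at 25 uM, actives then titrated.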
# [18] = molecular target: human Serotonin Transporter (SERT), SLC6A4 (gene 6532) (UniProt P31645); experiment: NVS_TR_hSERT: NovaScreen (NVS) Transporter Assay for human Serotonin Transporter (SERT) (AID 2283372)
# Outline: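 Radioligand binding to native SERT in human platelet membranes, read by filter-based scintillation counting 1 h after dosing. Primary screen in duplicate at 25 uM; actives followed up in concentration series; loss of signal versus DMSO baseline.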
# [19] = molecular target: human Adenosine Transporter (Adot), SLC29A1 (gene 2030) (UniProt Q99808); experiment: NVS_TR_hAdoT: NovaScreen (NVS) Transporter Assay for human Adenosine Transporter (Adot) (AID 2283368)
# Outline: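 U937-derived membranes, cell-free radioligand binding, filter scintillation 1 h after dosing. 25 uM duplicate screen; hits (e.g. 30% inhibition) run in concentration-response up to 50 uM; loss of signal versus DMSO.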
compound,measurement,setting,value
O=C1OC2(c3ccccc31)c1cc(Br)c(O)c(Br)c1Oc1c2cc(Br)c(O)c1Br,AC50,[1],20.9 µM (active)
same,outcome,[2],inactive
same,outcome,[3],inactive
same,outcome,[4],inactive
same,outcome,[5],inactive
same,outcome,[6],inactive
same,outcome,[7],inactive
same,AC50,[8],74 µM (active)
Cc1cc(C)c(O)c(C)c1,outcome,[9],inactive
same,outcome,[10],inactive
same,outcome,[3],inactive
same,outcome,[11],inactive
same,outcome,[4],inactive
same,outcome,[5],inactive
same,outcome,[6],inactive
same,outcome,[8],inactive
O=C(O)c1ccccc1C(c1ccc(O)cc1)c1ccc(O)cc1,AC50,[1],10.2 µM (active)
same,outcome,[12],inactive
same,outcome,[13],inactive
same,outcome,[10],inactive
same,AC50,[14],1.95 µM (active)
same,outcome,[14],inactive
same,outcome,[2],inactive
same,outcome,[3],inactive
same,outcome,[6],inactive
same,outcome,[8],inactive
CCc1ccc(CCOc2ccc(CC3SC(=O)NC3=O)cc2)nc1 (configuration not stated),outcome,[9],inactive
same,outcome,[2],inactive
same,outcome,[3],inactive
same,outcome,[11],inactive
same,AC50,[6],53.6 µM (active) and 57.4 µM (active)
CC(=O)NC1(c2cccc(F)c2)CCN(CC[C@@]2(c3ccc(Cl)c(Cl)c3)CN(c3ccccc3)C(=O)CO2)CC1,outcome,[1],inactive
same,AC50,[15],25.1 µM (active)
same,AC50,[16],9.66 µM (active)
same,AC50,[17],10.1 µM (active)
same,outcome,[3],inactive
same,AC50,[4],9.52 µM (active)
same,AC50,[5],9.83 µM (active)
same,outcome,[8],inactive
ClC1=C(Cl)C(Cl)(Cl)C(Cl)=C1Cl,AC50,[12],40.8 µM (active)
same,outcome,[2],inactive
same,outcome,[3],inactive
same,outcome,[8],inactive
COCC(C)OCC(C)O (configuration not stated),outcome,[12],inactive
same,outcome,[10],inactive
same,outcome,[18],inactive
same,outcome,[14],inactive
same,outcome,[2],inactive
same,outcome,[3],inactive
same,outcome,[11],inactive
same,outcome,[5],inactive
same,outcome,[6],inactive
same,outcome,[8],inactive
CC(C)(C)c1ccc(O)c(C(C)(C)C)c1,outcome,[15],inactive
same,outcome,[2],inactive
same,outcome,[3],inactive
same,outcome,[11],inactive
same,outcome,[8],inactive
Oc1cc2ccccc2c2ccccc12,AC50,[1],1.54 µM (active)
same,AC50,[13],4.75 µM (active)
same,outcome,[19],inactive
same,AC50,[17],1.89 µM (active)
same,outcome,[14],inactive
same,outcome,[2],inactive
same,AC50,[3],28.9 µM (active)
same,outcome,[11],inactive
same,outcome,[6],inactive
same,outcome,[8],inactive
CN1CCN(c2ccccc2/C=C2\SCCN(c3ccc(Cl)c(Cl)c3)C2=O)CC1,outcome,[10],inactive
same,outcome,[2],inactive
same,AC50,[3],19.5 µM (active)
same,outcome,[8],inactive
